# Unmarked numbers belong to inactive results. Inconclusive results are not listed. A call without a number means that no potency is given here. Active and inactive are the calls of the source. Calls follow the shape of the dose curve; as a rule, active = well fitted curve in the direction sought with a large enough effect in the repeat runs; inconclusive = weak or mixed curves; inactive = no such curve, though single readings can be large; an effect the other way counts as inactive or inconclusive.
# How the values were obtained:
# [1] = qHTS RealTime-Glo MT Cell Viability Assay in HEK293 cells - 32 hour (AID 1224868); also: top concentration of the series differs between compounds; nearly all actives have a fitted effect of over 50% in size
# Method in brief: (§1)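 Cells + reagent dispensed (600 cells/well, HEK293) → 5 h at 37 C/5% CO2 → 23 nL compound in DMSO pinned → 40 h at 37 C → luminescence read at 0, 8, 16, 24, 32, 40 h.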
# [2] = A CellTox Green Cytotoxicity Assay to monitor cytotoxicity in HEK293 cells - 0 hour (AID 1224869); also: nearly all actives have a fitted effect of over 50% in size
# Method in brief: (§2)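 Read-out: fluorescence of a cell-impermeant cyanine dye staining DNA of dead cells, proportional to cytotoxicity. HEK293, 600 cells/well with reagent, compound (23 nL DMSO) added after 5 h; reads at 0, 8, 16, 24, 32, 40 h.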
# [3] = A CellTox Green Cytotoxicity Assay to monitor cytotoxicity in HEK293 cells - 40 hour (AID 1224871); also: nearly all actives have a fitted effect of over 45% in size; also: potency is read from the fitted curve at half-maximal effect
# Method in brief: as §2
# [4] = qHTS RealTime-Glo MT Cell Viability Assay in HEK293 cells - 16 hour (AID 1224872); also: top concentration of the series differs between compounds; nearly all actives have a fitted effect of over 50% in size
# Method in brief: as §1
# [5] = qHTS RealTime-Glo MT Cell Viability Assay in HepG2 cells - 8 hour (AID 1224873); also: nearly all actives have a fitted effect of over 55% in size
# Method in brief: (§3)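 HepG2 cells mixed with RealTime-Glo MT reagents (NanoLuc plus cell-permeant prosubstrate) were seeded at 600 cells/well, incubated 5 h at 37 C/5% CO2, then pinned with compounds in DMSO; nonlytic luminescence tracked viability during 40 h treatment.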
# [6] = qHTS RealTime-Glo MT Cell Viability Assay in HEK293 cells - 40 hour (AID 1224874); conditions: RealTime-Glo luminescence, hits give low values; also: nearly all actives have a fitted effect of over 50% in size
# Method in brief: (§4)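 Luminescence readout at each listed time point; HEK293, 600 cells/well, RealTime-Glo MT reagent added with cells; compounds pinned (23 nL in DMSO) after 5 h at 37 C; continuous culture at 37 C.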
# [7] = A CellTox Green Cytotoxicity Assay to monitor cytotoxicity in HEK293 cells - 24 hour (AID 1224875); also: nearly all actives have a fitted effect of over 45% in size; also: potency is read from the fitted curve at half-maximal effect; as to activity change: series mostly up to about 77 µM
# Method in brief: as §2
# [8] = A CellTox Green Cytotoxicity Assay to monitor cytotoxicity in HepG2 cells - 16 hour (AID 1224876); also: nearly all actives have a fitted effect of over 45% in size; also: potency is read from the fitted curve at half-maximal effect
# Method in brief: (§5)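 HepG2, 600 cells/well premixed w/ CellTox Green; 5 h settle, 37 C/5% CO2; pintool cpd add (DMSO); 37 C, 40 h; fluorescence read at 0, 8, 16, 24, 32, 40 h.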
# [9] = qHTS RealTime-Glo MT Cell Viability Assay in HepG2 cells - 32 hour (AID 1224877); also: nearly all actives have a fitted effect of over 55% in size
# Method in brief: (§6)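 Real-time, nonlytic viability: 600 HepG2 cells/well mixed with NanoLuc enzyme plus prosubstrate; 5 h settle, compound (DMSO) added by pintool; luminescence monitored over 40 h at 37 C.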
# [10] = A CellTox Green Cytotoxicity Assay to monitor cytotoxicity in HepG2 cells - 24 hour (AID 1224878); also: nearly all actives have a fitted effect of over 45% in size; also: potency is read from the fitted curve at half-maximal effect
# Method in brief: as §5
# [11] = qHTS RealTime-Glo MT Cell Viability Assay in HEK293 cells - 0 hour (AID 1224880)
# Method in brief: as §4
# [12] = A CellTox Green Cytotoxicity Assay to monitor cytotoxicity in HEK293 cells - 32 hour (AID 1224881); also: nearly all actives have a fitted effect of over 40% in size
# Method in brief: as §2
# [13] = A CellTox Green Cytotoxicity Assay to monitor cytotoxicity in HepG2 cells - 0 hour (AID 1224882); also: nearly all actives have a fitted effect of over 35% in size
# Method in brief: as §5
# [14] = qHTS RealTime-Glo MT Cell Viability Assay in HepG2 cells - 16 hour (AID 1224885); also: nearly all actives have a fitted effect of over 50% in size
# Method in brief: as §6
# [15] = qHTS RealTime-Glo MT Cell Viability Assay in HEK293 cells - 24 hour (AID 1224886)
# Method in brief: as §1
# [16] = qHTS RealTime-Glo MT Cell Viability Assay in HEK293 cells - 8 hour (AID 1224887)
# Method in brief: as §4
# [17] = A CellTox Green Cytotoxicity Assay to monitor cytotoxicity in HepG2 cells - 40 hour (AID 1224879); also: nearly all actives have a fitted effect of over 40% in size; also: potency is read from the fitted curve at half-maximal effect
# Method in brief: as §5
# [18] = A CellTox Green Cytotoxicity Assay to monitor cytotoxicity in HepG2 cells - 32 hour (AID 1224883); also: nearly all actives have a fitted effect of over 50% in size; also: potency is read from the fitted curve at half-maximal effect
# Method in brief: as §5
# [19] = A CellTox Green Cytotoxicity Assay to monitor cytotoxicity in HEK293 cells - 8 hour (AID 1224884); also: nearly all actives have a fitted effect of over 35% in size
# Method in brief: as §2
# [20] = qHTS RealTime-Glo MT Cell Viability Assay in HepG2 cells - 40 hour (AID 1224870); also: nearly all actives have a fitted effect of over 50% in size
# Method in brief: as §3
smiles,measurement,setting,value
CC(CC(=O)Cl)CC(C)(C)C (centres undefined),outcome,[1],inactive
same,outcome,[2],inactive
same,Potency,[3],inactive
same,outcome,[4],inactive
same,outcome,[5],inactive
same,max response,[6],4.64%
same,Potency,[7],inactive
same,Potency,[8],inactive
same,outcome,[9],inactive
same,Potency,[10],inactive
same,Potency,[11],inactive
same,Potency,[12],inactive
same,Potency,[13],inactive
same,outcome,[14],inactive
same,outcome,[15],inactive
same,outcome,[16],inactive
c1coc(Cn2cccc2)c1,outcome,[1],inactive
same,outcome,[2],inactive
same,Potency,[3],inactive
same,outcome,[4],inactive
same,outcome,[5],inactive
same,max response,[6],2.22%
same,Potency,[7],inactive
same,outcome,[9],inactive
same,Potency,[10],inactive
same,Potency,[17],inactive
same,Potency,[11],inactive
same,Potency,[12],inactive
same,Potency,[13],inactive
same,Potency,[18],inactive
same,Potency,[19],inactive
same,outcome,[14],inactive
same,outcome,[15],inactive
same,outcome,[16],inactive
C=COCCCCO,outcome,[1],inactive
same,outcome,[2],inactive
same,outcome,[4],inactive
same,max response,[6],-1.03%
same,Potency,[7],inactive
same,outcome,[9],inactive
same,Potency,[10],inactive
same,Potency,[11],inactive
same,Potency,[12],inactive
same,Potency,[13],inactive
same,Potency,[18],inactive
same,Potency,[19],inactive
same,outcome,[14],inactive
same,outcome,[15],inactive
same,outcome,[16],inactive
CCCC(=O)OC,outcome,[1],inactive
same,outcome,[2],inactive
same,outcome,[4],inactive
same,max response,[6],-2.73%
same,Potency,[7],inactive
same,Potency,[8],inactive
same,outcome,[9],inactive
same,Potency,[10],inactive
same,Potency,[17],inactive
same,Potency,[11],inactive
same,Potency,[12],inactive
same,Potency,[13],inactive
same,Potency,[18],inactive
same,Potency,[19],inactive
same,outcome,[14],inactive
same,outcome,[15],inactive
same,outcome,[16],inactive
CC(=O)c1ccc2ccc3ccccc3c2c1,outcome,[2],inactive
same,outcome,[20],inactive
same,outcome,[5],inactive
same,Potency,[7],inactive
same,Potency,[8],inactive
same,outcome,[9],inactive
same,Potency,[10],inactive
same,Potency,[17],inactive
same,Potency,[11],inactive
same,Potency,[12],inactive
same,Potency,[13],inactive
same,Potency,[19],inactive
same,outcome,[14],inactive
CC(=O)c1c(C)cc(C(C)(C)C)cc1C,outcome,[2],inactive
same,outcome,[20],inactive
same,Potency,[3],24.5 µM (active)
same,outcome,[5],inactive
same,Potency,[7],21.9 µM (active)
same,Potency,[8],38.9 µM (active)
same,outcome,[9],inactive
same,Potency,[10],34.7 µM (active)
same,Potency,[17],38.9 µM (active)
same,Potency,[11],inactive
same,Potency,[18],38.9 µM (active)
same,Potency,[19],inactive
same,outcome,[14],inactive
C[C@@H](CN1CC(=O)NC(=O)C1)N1CC(=O)NC(=O)C1,outcome,[1],inactive
same,outcome,[2],inactive
same,Potency,[3],inactive
same,outcome,[5],inactive
same,max response,[6],-3.41%
same,Potency,[7],inactive
same,Potency,[8],inactive
same,outcome,[9],inactive
same,Potency,[10],inactive
same,Potency,[11],inactive
same,Potency,[13],inactive
same,Potency,[18],inactive
same,Potency,[19],inactive
same,outcome,[14],inactive
same,outcome,[15],inactive
same,outcome,[16],inactive
CNC(=O)c1c(I)c(NC(C)=O)c(I)c(C(=O)O)c1I,outcome,[1],inactive
same,outcome,[2],inactive
same,Potency,[3],inactive
same,outcome,[4],inactive
same,outcome,[5],inactive
same,Potency,[7],inactive
same,Potency,[8],inactive
same,outcome,[9],inactive
same,Potency,[10],inactive
same,Potency,[17],inactive
same,Potency,[11],inactive
same,Potency,[12],inactive
same,Potency,[13],inactive
same,Potency,[18],inactive
same,Potency,[19],inactive
same,outcome,[14],inactive
same,outcome,[15],inactive
same,outcome,[16],inactive
CCc1ncc(C)[nH]1,outcome,[1],inactive
same,outcome,[2],inactive
same,outcome,[4],inactive
same,outcome,[5],inactive
same,max response,[6],1.1%
same,Potency,[7],inactive
same,Potency,[8],inactive
same,outcome,[9],inactive
same,Potency,[10],inactive
same,Potency,[11],inactive
same,Potency,[12],inactive
same,Potency,[13],inactive
same,Potency,[19],inactive
same,outcome,[14],inactive
same,outcome,[15],inactive
same,outcome,[16],inactive
CCN(CC)CC(=O)Oc1ccc(NC(C)=O)cc1,outcome,[2],inactive
same,Potency,[3],inactive
same,outcome,[5],inactive
same,Potency,[7],inactive
same,Potency,[8],inactive
same,outcome,[9],inactive
same,Potency,[10],inactive
same,Potency,[17],inactive
same,Potency,[11],inactive
same,Potency,[12],inactive
same,Potency,[13],inactive
same,Potency,[18],inactive
same,Potency,[19],inactive
same,outcome,[14],inactive
CN(C)CCCN(C)C,"activity change, negative = cytotoxic",[1],0.277% [at 6.97 µM]
same,cytotoxicity,[2],0.262% [at 6.97 µM]
same,cytotoxicity increase,[3],-1.24% [at 6.97 µM]
same,"activity change, negative = cytotoxicity",[4],-4.3% [at 6.97 µM]
same,"viability change, negative = cytotoxic",[5],0.94% [at 6.97 µM]
same,max response,[6],0.838%
same,activity change,[7],"-1.21% [at 6.97 µM, hits give high values]"
same,"activity change, negative = cytotoxic",[9],0.21% [at 6.97 µM]
same,cytotoxicity,[10],-15.5% [at 6.97 µM]
same,"activity change, negative = cytotoxicity",[11],-1.25% [at 6.97 µM]
same,cytotoxicity increase,[12],-0.385% [at 6.97 µM]
same,cytotoxicity,[13],-10.6% [at 6.97 µM]
same,cytotoxicity increase,[19],-3.24% [at 6.97 µM]
same,"activity change, negative = cytotoxic",[14],0.141% [at 6.97 µM]
same,"activity change, negative = cytotoxicity",[15],3.07% [at 6.97 µM]
same,"activity change, negative = cytotoxicity",[16],-0.912% [at 6.97 µM]
NS(=O)(=O)c1cc2c(cc1C(F)(F)F)NCNS2(=O)=O,outcome,[1],inactive
same,outcome,[2],inactive
same,Potency,[3],inactive
same,outcome,[4],inactive
same,outcome,[5],inactive
same,max response,[6],14.4%
same,Potency,[7],inactive
same,Potency,[8],inactive
same,outcome,[9],inactive
same,Potency,[10],inactive
same,Potency,[11],inactive
same,Potency,[12],inactive
same,Potency,[13],inactive
same,Potency,[19],inactive
same,outcome,[14],inactive
same,outcome,[15],inactive
same,outcome,[16],inactive
N=C(N)N,outcome,[1],inactive
same,outcome,[20],inactive
same,Potency,[3],inactive
same,outcome,[4],inactive
same,outcome,[5],inactive
same,max response,[6],-0.588%
same,Potency,[7],inactive
same,Potency,[8],inactive
same,outcome,[9],inactive
same,Potency,[10],inactive
same,Potency,[17],inactive
same,Potency,[11],inactive
same,outcome,[14],inactive
same,outcome,[15],inactive
same,outcome,[16],inactive
